Compound activity: PubChem, SRMLSC
Spn DPM-DC inh – S. pneumoniae DPM-DC inhibition | purified DPM-DC, PK/LDH coupled NADH fluorescence | calls only at 10 µM | 65,000 tested, 0.49% active;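 active = the 320 compounds with the highest percent inhibition in the single-dose primary screen, excluding strongly autofluorescent ones, cut at about 32% in these data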;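 also: kinetic rate of NADH fluorescence loss reporting ADP formed by the decarboxylase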
NADH enzymes – inhibitors of enzymes used to reach an NAD/NADH endpoint. 65,000 tested, 0.02% active. IC50, µM (highest dose often 10 µM), for the others: top-dose inhibition. coupled PK/LDH NADH assays, four targets;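 active = single-dose screening hits from any of four coupled enzyme assays that gave an IC50 when retested across doses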;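 also: the DPM-DC format reads NADH fluorescence rather than 340 nm absorbance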
Abs 340nm – absorbance at 340 nm | compound absorbance at 340 nm, fold over control | 65,000 tested, under 10 active | fold change at 10 µM;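 active = at 10 µM dose, initial 340 nm absorbance at least 2 fold that of control wells; inactive = change under 2 fold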;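 also: initial absorbance extrapolated from kinetic A340 decline of NADH oxidation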
MK inhibit – blocks S. pneumoniae mevalonate kinase; purified MK, PK/LDH-coupled NADH absorbance 340 nm; inhibition, % at 10 µM; AID 555; 65,000 tested, 0.48% active;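 active = ranked among the strongest by inhibition in the single 10 µM screen, a fixed top-ranked set picked for dose follow-up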
PMK inhibit – S. pneumoniae PMK inhibition; purified PMK, PK/LDH-coupled NADH absorbance 340 nm; inhibition, % at 10 µM; AID 539; 65,000 tested, 0.49% active;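 active = top-ranked compounds by inhibition in the single 10 µM screen, taking a fixed number of the strongest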;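 also: 0% = full reaction with DMSO carrier and 100% = background rate without enzyme reaction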
Autofluor 339 – intrinsic fluorescence of library compounds, ex339/em460 – biochemical, MLSMR library, data from DPM-DC assay, artefact control, profiling panel | compound autofluorescence, ex339/em460 nm, NADH buffer; hits give high values; 1 = no-compound wells, NADH background | fluorescence fold increase at 10 µM | 65,000 tested, 5.5% active;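 active = at 10 µM, mean starting fluorescence two-fold or more over control wells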;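 also: signal is the first read of a kinetic run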
Starred values were filed as active, the others as inactive. Compounds with a hit are over-represented: about 6.5% of the library has one in this group of screens.

For Cc1nc2nc(C)c(CCC(=O)N3CCOCC3)c(C)n2n1 the results were Spn DPM-DC inh active, NADH enzymes 15.0%, Abs 340nm 1, MK inhibit 4.0, PMK inhibit 6.0 and Autofluor 339 0.68.
O=C(OCC#CCSc1nnc(-c2cccc3ccccc23)o1)c1cccs1 was read as Spn DPM-DC inh inactive, NADH enzymes 4.0%, Abs 340nm 1.09, MK inhibit 8.0, PMK inhibit 3.0 and Autofluor 339 2.2*.
`Cc1ccc(CNc2ccc(N3CCOCC3)c(C(=O)O)c2)s1` gave Spn DPM-DC inh inactive, NADH enzymes 4.0%, Abs 340nm 1.03, MK inhibit 3.0, PMK inhibit 0.0 and Autofluor 339 2.39*.
Screening COc1ccc(N2CCCn3c2nc2c3c(=O)n(CCc3ccccc3)c(=O)n2C)cc1 returned Spn DPM-DC inh inactive, NADH enzymes 5.0%, Abs 340nm 1.03, MK inhibit 6.0, PMK inhibit 10.0 and Autofluor 339 1.15.
Cc1nnc(NCc2ccco2)c2ccccc12 was read as Spn DPM-DC inh inactive, NADH enzymes 5.0%, Abs 340nm 1.02, MK inhibit 2.0, PMK inhibit 14.0 and Autofluor 339 1.06.
`O=C(Nc1ccc2c(c1)OCO2)C1Cc2ccccc2CN1S(=O)(=O)c1cccs1` (stereo unspecified) gave Spn DPM-DC inh inactive, NADH enzymes 6.0%, Abs 340nm 1.01, MK inhibit 4.0, PMK inhibit 14.0 and Autofluor 339 1.04.
For COc1ccc(-c2cc3nc4n(c(=O)c3s2)CCOC4)cc1 the results were NADH enzymes 2.0%, Abs 340nm 1.05, MK inhibit 0.0, PMK inhibit 4.0 and Autofluor 339 2.36*.
C1=C(c2ccc(-c3ccccc3)cc2)Nc2ncnn2C1c1ccco1 (stereo unspecified) was read as NADH enzymes 9.0%, Abs 340nm 1.08, MK inhibit 8.0, PMK inhibit 10.0 and Autofluor 339 3.85*.
Screening CCN(CC)S(=O)(=O)c1cccc2c(N(C)C)cccc12 returned Spn DPM-DC inh inactive, NADH enzymes 7.0%, Abs 340nm 1.01, MK inhibit 0.0, PMK inhibit 16.0 and Autofluor 339 1.9.
COc1ccc(C(=O)NCc2cn3c(C)csc3n2)cc1OC was read as Spn DPM-DC inh active, NADH enzymes 36.0%, Abs 340nm 1, MK inhibit 3.0, PMK inhibit 4.0 and Autofluor 339 1.12.
`Cc1ccc(-c2cc(C(=O)Nc3cccnc3)c3ccccc3n2)o1` gave NADH enzymes 8.0%, Abs 340nm 1.09, MK inhibit 15.0, PMK inhibit 0.0 and Autofluor 339 2.2*.
Screening CCN(CC)CCN=C1CCCc2ccccc2N1 returned Spn DPM-DC inh inactive, NADH enzymes 4.0%, Abs 340nm 1.01, MK inhibit 5.0, PMK inhibit 6.0 and Autofluor 339 1.11.
c1ccc2c(c1)[nH]c1c(N3CCSCC3)ncnc12 was read as NADH enzymes 10.0%, Abs 340nm 0.91, MK inhibit 5.0, PMK inhibit 14.0 and Autofluor 339 0.21.
`CCCCc1nc(N2CCOCC2)c(C#N)c2c1COC(C)(C)C2` gave NADH enzymes 6.0%, Abs 340nm 1.04, MK inhibit 3.0, PMK inhibit 9.0 and Autofluor 339 2.29*.
O=C(CCCn1c(=O)c2sccc2n(Cc2ccc(F)cc2)c1=O)NCc1ccco1 was read as Spn DPM-DC inh inactive, NADH enzymes 3.0%, Abs 340nm 0.98, MK inhibit 6.0, PMK inhibit 18.0 and Autofluor 339 1.01.
For C=CCn1c(-c2ccccc2)nc2nc3ccccc3nc21 the results were NADH enzymes 11.0%, Abs 340nm 1.2, MK inhibit 0.0, PMK inhibit 21.0 and Autofluor 339 2.11*.
Screening CCN1CC=C2C(C#N)=C(N)C(C#N)(C#N)C(c3cc(Cl)ccc3Cl)C2C1 (stereo unspecified) returned Spn DPM-DC inh inactive, NADH enzymes 12.0%, Abs 340nm 1.04, MK inhibit 3.0, PMK inhibit 12.0 and Autofluor 339 2.9*.
CCn1c2ccccc2c2nc3ccccc3nc21 was read as NADH enzymes 3.0%, Abs 340nm 1.14, MK inhibit 6.0, PMK inhibit 0.0 and Autofluor 339 1.99.
Screening CC1(C)Cc2c(C#N)c(N3CCN(C(=O)c4ccccc4)CC3)nc(-c3ccco3)c2CS1 returned Spn DPM-DC inh inactive, NADH enzymes 4.0%, Abs 340nm 1.02, MK inhibit 2.0, PMK inhibit 0.0 and Autofluor 339 1.64.
Screening CC(=O)OCC(=O)c1ccc2ccn(C(C)=O)c2c1 returned NADH enzymes 2.0%, Abs 340nm 1.02, MK inhibit 0.0, PMK inhibit 16.0 and Autofluor 339 3.38*.
Screening COc1ccc(NC(=O)c2oc3cc(C)c(C)cc3c2C)c(OC)c1 returned NADH enzymes 4.0%, Abs 340nm 1.1, MK inhibit 4.0, PMK inhibit 4.0 and Autofluor 339 3.83*.
Screening O=C(NC1CC1)c1ccc2c(c1)ncn2C1CCCC1 returned Spn DPM-DC inh inactive, NADH enzymes 17.0%, Abs 340nm 0.99, MK inhibit 2.0, PMK inhibit 28.0* and Autofluor 339 0.97.
For Cc1cc(=O)[nH]c(SCc2nc3ncccn3c2Br)n1 the results were NADH enzymes 4.0%, Abs 340nm 1.03, MK inhibit 6.0, PMK inhibit 0.0 and Autofluor 339 2.47*.
Screening CCN(CC)CCn1cnc2c([nH]c3cccc(OC)c32)c1=O returned NADH enzymes 9.0%, Abs 340nm 1.04, MK inhibit 6.0, PMK inhibit 12.0 and Autofluor 339 3.73*.
COCC(=O)Nc1c(C(=O)Nc2cccc(OC)c2)oc2ccccc12 was read as Spn DPM-DC inh inactive, NADH enzymes 5.0%, Abs 340nm 1.07, MK inhibit 7.0, PMK inhibit 8.0 and Autofluor 339 1.29.
CCC(C)NC(=O)c1cn(C)c(=O)c2cc(OC)c(OC)cc12 (stereo unspecified) was read as Spn DPM-DC inh inactive, NADH enzymes 0.0%, Abs 340nm 1.07, MK inhibit 1.0, PMK inhibit 0.0 and Autofluor 339 1.1.
CCOc1ccc(C(=O)O)cc1OC was read as Spn DPM-DC inh active, NADH enzymes 17.0%, Abs 340nm 1, MK inhibit 1.0, PMK inhibit 10.0 and Autofluor 339 0.62.
